Data on five compounds can be found in PubChem BioAssay AID1274 (Emory University Molecular Libraries Screening Center, 2008).

About 1,100 (0.5%) of roughly 220,000 compounds were called active.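 How the source made its calls: active means inhibition above about 30% (limit read from the data); inactive means the rest.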 Many of the other results were omitted from the sample, so actives are more common in it than they were.

The term inhibition denotes the relative decrease from the control value, in per cent.

Sequence of Neutrophil cytosol factor 1 (Homo sapiens) (P14598 whole entry, looked up): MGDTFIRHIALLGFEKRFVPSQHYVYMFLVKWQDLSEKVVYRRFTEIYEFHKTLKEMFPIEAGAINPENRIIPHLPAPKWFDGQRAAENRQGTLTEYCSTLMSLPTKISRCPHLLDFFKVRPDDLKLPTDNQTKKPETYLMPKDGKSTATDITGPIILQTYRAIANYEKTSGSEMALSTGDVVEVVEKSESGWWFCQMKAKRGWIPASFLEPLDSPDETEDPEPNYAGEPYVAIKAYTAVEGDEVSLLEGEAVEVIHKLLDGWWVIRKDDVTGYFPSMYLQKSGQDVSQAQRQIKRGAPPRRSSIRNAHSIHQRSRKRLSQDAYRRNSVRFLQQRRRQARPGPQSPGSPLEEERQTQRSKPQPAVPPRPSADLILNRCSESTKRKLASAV

The assay concerns the target Neutrophil cytosol factor 1 (Homo sapiens) (UniProt P14598). The assay can be described thus: p47phox/p22phox peptide binding inhibitors, primary screen, biochemical, uHTS, NADPH oxidase regulatory subunit (AID 1274).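 Further: 0% = p47phox with labelled peptide and 100% = labelled peptide alone.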 The conditions noted are these: fluorescence polarization, 2 h, at 24.7 µM, stronger effect = higher value. (Fluorescence polarisation rises when a labelled molecule tumbles more slowly, as on binding a larger partner.)
For `COCc1cc(OC(=O)N(C)C)nc(-c2ccc(C)c(Cl)c2)n1`, the inhibition is -3.02% (inactive).
To `COC(=O)N(c1ccc(OC)cc1)P1(=S)OCCC(C)O1` (stereo not given) belongs 2.14% (inactive); to `O=C(COc1ccc2ccccc2c1)N1CCN(Cc2ccncc2)CC1`, 38.1% (active); to `COc1ccccc1CN1CCN(C(=O)Cc2ccccc2)CC1`, 3.15% (inactive).
Regarding `O=C(Cc1ccccc1[N+](=O)[O-])N1CCN(Cc2ccc3c(c2)OCO3)CC1`, the inhibition is -1.92% (inactive).
